Experimental data taken from PubChem BioAssay (Tox21).
Inconclusive results are not listed. Entries that show only a call come without a potency. Unmarked numbers belong to inactive results. Calls of active or inactive are those of the source. Unless noted, calls follow the shape of the dose curve; as a rule, active = well fitted curve in the direction sought with a large enough effect in the repeat runs; inconclusive = weak or mixed curves; inactive = no such curve, though single readings can be large; an effect the other way counts as inactive or inconclusive.

Assays:
[1] = qHTS assay to identify aromatase inhibitors - cell viability counter screen (AID 743084);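 also: cells stimulated with testosterone during compound exposure; nearly all actives have a fitted effect of over 55% in size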
[2] = target: Aryl hydrocarbon receptor (Homo sapiens) (UniProt P35869); test: qHTS assay to identify small molecule that activate the aryl hydrocarbon receptor (AhR) signaling pathway (AID 743085); also: nearly all actives have a fitted effect of over 15% in size; also: potency is read from the fitted curve at half-maximal effect;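 as to activation: HG2L7.5c1 human HepG2 liver cells with stably integrated DRE-driven firefly reporter; series mostly up to about 70 µM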
Sequence of Aryl hydrocarbon receptor (Homo sapiens) (P35869 whole entry, looked up): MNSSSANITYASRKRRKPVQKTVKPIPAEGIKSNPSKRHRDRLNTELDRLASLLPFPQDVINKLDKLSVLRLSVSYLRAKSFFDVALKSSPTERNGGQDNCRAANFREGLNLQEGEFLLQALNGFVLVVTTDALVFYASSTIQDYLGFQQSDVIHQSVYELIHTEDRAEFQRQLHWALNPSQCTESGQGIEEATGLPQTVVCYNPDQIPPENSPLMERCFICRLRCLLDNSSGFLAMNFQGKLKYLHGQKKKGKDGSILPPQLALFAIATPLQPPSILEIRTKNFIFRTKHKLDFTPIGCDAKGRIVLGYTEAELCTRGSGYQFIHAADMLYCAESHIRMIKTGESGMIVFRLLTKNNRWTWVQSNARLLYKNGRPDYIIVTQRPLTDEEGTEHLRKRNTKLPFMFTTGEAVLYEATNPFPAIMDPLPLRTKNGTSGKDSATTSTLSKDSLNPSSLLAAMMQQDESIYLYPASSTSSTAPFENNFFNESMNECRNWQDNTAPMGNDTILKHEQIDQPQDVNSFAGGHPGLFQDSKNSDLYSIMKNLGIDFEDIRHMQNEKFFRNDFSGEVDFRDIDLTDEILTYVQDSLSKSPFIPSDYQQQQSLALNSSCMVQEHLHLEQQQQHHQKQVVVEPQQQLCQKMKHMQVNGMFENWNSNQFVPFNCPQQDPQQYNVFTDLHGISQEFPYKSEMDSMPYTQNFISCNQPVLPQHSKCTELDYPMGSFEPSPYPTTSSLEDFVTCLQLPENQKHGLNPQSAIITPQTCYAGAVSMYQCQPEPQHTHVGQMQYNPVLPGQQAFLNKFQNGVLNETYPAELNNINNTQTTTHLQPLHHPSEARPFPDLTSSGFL
Summary of the method: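 Steps: seed HepG2-AhR-luc cells; allow 5 h at 37C; pin-transfer test compound or vehicle; incubate 24 h at 37C; add viability dye (30 min, 37C) and read fluorescence; add luciferase substrate (30 min, RT) and read luminescence.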

[3] = qHTS assay to identify small molecule that activate the aryl hydrocarbon receptor (AhR) signaling pathway - cell viability counter screen (AID 743086);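 also: HepG2 liver cells carrying the AhR DRE luciferase reporter; series mostly up to about 70 µM; nearly all actives have a fitted effect of over 45% in size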
Summary of the method: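 Cytotoxicity counter screen: CellTiter-Fluor signal (30 min, 37 C) in 4000 HepG2 cells/well carrying the DRE-luciferase reporter, following 24 h compound exposure at 37 C.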

[4] = target: Peroxisome proliferator-activated receptor gamma (Homo sapiens) (UniProt P37231); test: qHTS assay to identify small molecule agonists of the peroxisome proliferator-activated receptor gamma (PPARg) signaling pathway (AID 743094; active = well fitted activation curve with a large enough effect in the signal ratio in the repeat runs, not every such curve was filed as active; the % refers to the signal ratio)
Sequence of Peroxisome proliferator-activated receptor gamma (Homo sapiens) (P37231 whole entry, looked up): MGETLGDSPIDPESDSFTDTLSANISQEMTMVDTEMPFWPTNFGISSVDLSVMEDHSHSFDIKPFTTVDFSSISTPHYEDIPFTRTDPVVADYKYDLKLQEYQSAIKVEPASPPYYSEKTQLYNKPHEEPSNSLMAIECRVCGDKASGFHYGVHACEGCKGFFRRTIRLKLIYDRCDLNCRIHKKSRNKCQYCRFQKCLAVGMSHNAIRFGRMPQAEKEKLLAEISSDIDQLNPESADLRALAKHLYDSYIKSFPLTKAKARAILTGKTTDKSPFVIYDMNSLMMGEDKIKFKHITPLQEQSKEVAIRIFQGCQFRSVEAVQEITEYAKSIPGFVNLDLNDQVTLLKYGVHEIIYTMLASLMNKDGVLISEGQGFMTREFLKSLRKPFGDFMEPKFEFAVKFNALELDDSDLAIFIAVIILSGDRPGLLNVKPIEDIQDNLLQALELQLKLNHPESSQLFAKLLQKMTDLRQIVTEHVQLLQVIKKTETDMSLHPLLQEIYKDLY
Summary of the method: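 Following 5 h plating at 37C, PPARg-bla HEK293H cells receive compound or DMSO for 17 h; fluorescence intensity is recorded after LiveBLAzer B/G loading for 1 h at room temperature.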

[5] = target: Peroxisome proliferator-activated receptor gamma (Homo sapiens) (UniProt P37231); test: qHTS assay to identify small molecule antagonists of the peroxisome proliferator-activated receptor gamma (PPARg) signaling pathway (AID 743191; calls by dose curve; also: series mostly up to about 63 µM; nearly all actives have a fitted effect of over 30% in size)
Summary of the method: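 Beta-lactamase reporter under UAS control in HEK293H PPARg-bla cells; compound treatment 17 h at 37C. Read-out: fluorescence intensity after 1 h room-temperature incubation with LiveBLAzer B/G FRET substrate.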

[6] = qHTS assay to identify small molecule antagonists of the peroxisome proliferator-activated receptor gamma (PPARg) signaling pathway - cell viability counter screen (AID 743194); also: nearly all actives have a fitted effect of over 55% in size
Summary of the method: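 Viability was measured as CellTiter-Glo luminescence in GeneBLAzer PPARg UAS-bla HEK293H cells. These cells had been exposed 17 h at 37 C to compounds together with rosiglitazone at 50 nM final, with the beta-lactamase readout taken in the same wells.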

[7] = qHTS assay for small molecule agonists of the antioxidant response element (ARE) signaling pathway (AID 743202; active = well fitted activation curve with a large enough effect in the signal ratio in the repeat runs, not every such curve was filed as active; the % refers to the signal ratio; also: potency is read from the fitted curve at half-maximal effect)
Summary of the method: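 An ARE-responsive beta-lactamase gene stably integrated in HepG2 cells serves as reporter. After 5 h plating and 16 h compound incubation at 37 C, fluorescence of the B/G FRET substrate was measured.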

[8] = qHTS assay for small molecule activators of the heat shock response signaling pathway - cell viability counter screen (AID 743209); also: nearly all actives have a fitted effect of over 50% in size
Summary of the method: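 Counter screen for cytotoxicity in HeLa HSE-bla reporter cells. Treatment was 5 h at 37 C; viability was detected by luminescent ATP assay (CellTiter-Glo) in the same wells as the beta-lactamase read.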

[9] = qHTS assay for small molecule activators of the heat shock response signaling pathway (AID 743210; active = well fitted activation curve with a large enough effect in the signal ratio in the repeat runs, with a control signal flat, not every such curve was filed as active; the % refers to the signal ratio;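 also: HeLa cells with beta-lactamase reporter driven by heat shock elements; series mostly up to about 63 µM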)
Summary of the method: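 In HSE-bla HeLa cells, 5 h compound incubation (37 C) precedes addition of LiveBLAzer B/G substrate; after 2.5 h at room temperature, fluorescence intensity indicates reporter induction.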

[10] = qHTS assay to identify small molecule agonists of the peroxisome proliferator-activated receptor delta (PPARd) signaling pathway - cell viability counter screen (AID 743211); also: nearly all actives have a fitted effect of over 55% in size
Summary of the method: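 Viability of GeneBLAzer PPARd UAS-bla HEK293H cells was assessed after 17 h compound incubation at 37C, using CellTiter-Glo reagent added after the reporter read and luminescence recorded 30 min later.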

[11] = qHTS assay to identify small molecule antagonists of the peroxisome proliferator-activated receptor delta (PPARd) signaling pathway - cell viability counter screen (AID 743213); also: nearly all actives have a fitted effect of over 50% in size
Summary of the method: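 Same-well viability: cells pre-incubated 5 h, dosed with compound plus 300 nM L165041, kept 17 h at 37 C, FRET substrate 2 h RT, then CellTiter-Glo 30 min RT and luminescence.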

[12] = qHTS assay to identify small molecule agonists of the farnesoid-X-receptor (FXR) signaling pathway - cell viability counter screen (AID 743218); also: nearly all actives have a fitted effect of over 45% in size
Summary of the method: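 After 16 h at 37 C with test compounds, FXR-bla HEK 293T cells were given LiveBLAzer B/G substrate for 2 h at RT and then CellTiter-Glo; luminescence was taken after 30 min.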

[13] = qHTS assay to identify small molecule antagonists of the farnesoid-X-receptor (FXR) signaling pathway - cell viability counter screen (AID 743221; active = well fitted cell-killing curve with a large enough effect in the repeat runs, not every such curve was filed as active; also: nearly all actives have a fitted effect of over 50% in size)
Summary of the method: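 Quantitative HTS of the Tox21 10K library run in parallel with the beta-lactamase reporter read. HEK 293T cells carrying a UAS-driven bla reporter got compound and 50 uM CDCA (final) for 16 h; ATP-based luminescence followed.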

[14] = target: Vitamin D3 receptor (Homo sapiens) (UniProt P11473); test: qHTS assay to identify small molecule agonists of the vitamin D receptor (VDR) signaling pathway (AID 743222; calls by dose curve)
Sequence of Vitamin D3 receptor (Homo sapiens) (P11473 whole entry, looked up): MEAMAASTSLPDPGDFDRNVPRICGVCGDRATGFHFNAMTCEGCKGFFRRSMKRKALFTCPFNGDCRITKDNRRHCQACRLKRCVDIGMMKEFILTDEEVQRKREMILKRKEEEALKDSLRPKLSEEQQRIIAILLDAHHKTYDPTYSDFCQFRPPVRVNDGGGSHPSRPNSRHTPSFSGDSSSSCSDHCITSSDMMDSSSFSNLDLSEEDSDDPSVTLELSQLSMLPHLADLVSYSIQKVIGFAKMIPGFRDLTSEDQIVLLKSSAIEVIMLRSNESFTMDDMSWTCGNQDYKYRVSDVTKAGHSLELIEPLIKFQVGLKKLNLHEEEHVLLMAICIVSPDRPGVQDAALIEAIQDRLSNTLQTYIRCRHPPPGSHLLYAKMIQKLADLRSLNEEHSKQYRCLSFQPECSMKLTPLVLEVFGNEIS
Summary of the method: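 VDR-bla cells were seeded, left 4 h, treated with compounds in DMSO for 16 h, incubated 2 h at RT with B/G FRET substrate, and read for fluorescence.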

[15] = qHTS assay for small molecule agonists of the antioxidant response element (ARE) signaling pathway - cell viability counter screen (AID 743203; calls by dose curve; also: nearly all actives have a fitted effect of over 55% in size)
Summary of the method: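 Compounds in DMSO were pinned onto ARE-bla HepG2 cells plated 5 hrs earlier at 2,000 cells/well. Sixteen hours later at 37C/5% CO2, CellTiter-Glo was added and luminescence measured after 30 min at room temperature.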

[16] = target: Peroxisome proliferator-activated receptor delta (Homo sapiens) (UniProt Q03181); test: qHTS assay to identify small molecule agonists of the peroxisome proliferator-activated receptor delta (PPARd) signaling pathway (AID 743212; calls by dose curve)
Sequence of Peroxisome proliferator-activated receptor delta (Homo sapiens) (Q03181 whole entry, looked up): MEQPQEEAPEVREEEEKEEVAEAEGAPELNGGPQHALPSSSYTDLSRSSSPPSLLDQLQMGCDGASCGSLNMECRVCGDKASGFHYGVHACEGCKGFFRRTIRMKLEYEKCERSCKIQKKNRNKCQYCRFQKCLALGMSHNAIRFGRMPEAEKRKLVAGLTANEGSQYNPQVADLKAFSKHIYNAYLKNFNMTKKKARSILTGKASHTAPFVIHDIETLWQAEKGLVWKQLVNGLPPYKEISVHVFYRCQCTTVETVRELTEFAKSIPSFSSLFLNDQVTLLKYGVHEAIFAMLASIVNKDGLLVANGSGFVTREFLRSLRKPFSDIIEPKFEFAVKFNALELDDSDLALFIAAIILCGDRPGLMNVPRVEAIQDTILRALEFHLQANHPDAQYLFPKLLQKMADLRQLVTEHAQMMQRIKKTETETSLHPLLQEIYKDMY
Summary of the method: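 HEK293H UAS-bla reporter cells, human PPARd system; compounds delivered in DMSO after 5 h plating, then at 37 C. Beta-lactamase FRET read, 2 h RT substrate step.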

[17] = target: Peroxisome proliferator-activated receptor delta (Homo sapiens) (UniProt Q03181); test: qHTS assay to identify small molecule antagonists of the peroxisome proliferator-activated receptor delta (PPARd) signaling pathway (AID 743215; active = well fitted inhibition curve with a large enough effect in the signal ratio in the repeat runs, not every such curve was filed as active; the % refers to the signal ratio;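 also: cells stimulated with agonist L165041 at 300 nM final during compound exposure; series mostly up to about 62 µM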)
Summary of the method: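 With L165041 present at 300 nM final, compounds were incubated 17 h at 37 C on PPARd UAS-bla HEK293H cells. A FRET-based beta-lactamase substrate was then applied for 2 h at room temperature and fluorescence intensity recorded.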

[18] = target: Bile acid receptor (Homo sapiens) (UniProt Q96RI1); test: qHTS assay to identify small molecule antagonists of the farnesoid-X-receptor (FXR) signaling pathway (AID 743217; active = well fitted inhibition curve with a large enough effect in the signal ratio in the repeat runs, not every such curve was filed as active; the % refers to the signal ratio)
Sequence of Bile acid receptor (Homo sapiens) (Q96RI1 whole entry, looked up): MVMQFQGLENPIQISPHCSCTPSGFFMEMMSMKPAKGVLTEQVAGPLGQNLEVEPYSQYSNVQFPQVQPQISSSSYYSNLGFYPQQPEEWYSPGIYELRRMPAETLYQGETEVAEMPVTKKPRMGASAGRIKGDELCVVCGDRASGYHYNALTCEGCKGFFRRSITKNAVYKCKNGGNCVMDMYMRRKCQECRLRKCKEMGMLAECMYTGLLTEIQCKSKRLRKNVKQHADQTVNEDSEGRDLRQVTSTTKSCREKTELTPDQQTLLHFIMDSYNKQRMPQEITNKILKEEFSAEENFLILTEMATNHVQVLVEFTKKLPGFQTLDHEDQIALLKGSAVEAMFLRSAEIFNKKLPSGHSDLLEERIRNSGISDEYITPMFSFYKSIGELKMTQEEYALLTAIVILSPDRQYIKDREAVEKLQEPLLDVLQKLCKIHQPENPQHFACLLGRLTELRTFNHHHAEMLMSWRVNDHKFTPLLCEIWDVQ
Summary of the method: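 In this cell-based antagonist screen, inhibition of CDCA-driven (50 uM final) UAS-beta-lactamase expression in HEK 293T cells was measured by FRET fluorescence following 16 h compound exposure at 37 °C.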

[19] = target: Bile acid receptor (Homo sapiens) (UniProt Q96RI1); test: qHTS assay to identify small molecule agonists of the farnesoid-X-receptor (FXR) signaling pathway (AID 743220; active = well fitted activation curve with a large enough effect in the signal ratio in the repeat runs, not every such curve was filed as active; the % refers to the signal ratio)
Summary of the method: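 Beta-lactamase reporter under UAS control in GeneBLAzer FXR HEK 293T cells (5000/well) measured with LiveBLAzer FRET substrate after 2 h at room temperature. Compound exposure lasted 16 h at 37C.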

[20] = target: Vitamin D3 receptor (Homo sapiens) (UniProt P11473); test: qHTS assay to identify small molecule antagonists of the vitamin D receptor (VDR) signaling pathway (AID 743223; active = well fitted inhibition curve with a large enough effect in the signal ratio in the repeat runs, not every such curve was filed as active; the % refers to the signal ratio)
Summary of the method: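 Fluorescence from LiveBLAzer B/G FRET substrate, read after 2 h at room temperature, reflects beta-lactamase reporter activity in VDR-bla cells treated 16 h at 37C with compounds and agonist 1alpha,25-dihydroxyvitamin D3 (3 nM final).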

Compound | Potency [1] | Potency [2] | Potency [3] | Potency [4] | outcome [5] | outcome [6] | Potency [7] | Potency [8] | outcome [9] | outcome [10] | outcome [11] | outcome [12] | outcome [13] | outcome [14] | outcome [15] | outcome [16] | outcome [17] | outcome [18] | outcome [19] | outcome [20]
CC1=NN(c2ccc(S(=O)(=O)O)cc2)C(=O)C1 | inactive | inactive | inactive | inactive | inactive | inactive | inactive | inactive | inactive | inactive | inactive | inactive | inactive | inactive | – | – | – | – | – | –
COC(=O)/C=C\C(=O)O | inactive | inactive | inactive | inactive | inactive | inactive | 27.3 µM (active) | inactive | – | inactive | inactive | – | – | – | inactive | inactive | inactive | – | – | –
CCNC(=O)NCc1cccc(Cl)c1 | inactive | inactive | inactive | inactive | inactive | inactive | inactive | inactive | inactive | inactive | inactive | inactive | – | inactive | – | inactive | inactive | inactive | inactive | inactive
CCCCC1CCC(O)CC1 (stereo unspecified) | inactive | inactive | inactive | inactive | inactive | inactive | inactive | inactive | inactive | inactive | inactive | – | – | inactive | inactive | inactive | inactive | inactive | inactive | inactive
c1ccc(-c2nn[nH]n2)cc1 | inactive | inactive | inactive | inactive | inactive | inactive | inactive | inactive | inactive | inactive | inactive | inactive | inactive | inactive | inactive | – | – | inactive | inactive | inactive
CCCCSCCCC | inactive | inactive | inactive | inactive | inactive | inactive | inactive | inactive | inactive | inactive | inactive | – | inactive | – | inactive | inactive | inactive | – | – | –
NCc1ccc(S(N)(=O)=O)cc1 | inactive | inactive | inactive | inactive | inactive | inactive | inactive | inactive | inactive | inactive | inactive | inactive | inactive | inactive | inactive | inactive | inactive | inactive | inactive | inactive
CO/N=C(/C(=O)N[C@@H]1C(=O)N2C(C(=O)[O-])=C(C[n+]3ccn4ncccc43)CS[C@H]12)c1nsc(N)n1 | inactive | inactive | inactive | inactive | inactive | inactive | inactive | inactive | inactive | inactive | inactive | – | inactive | – | inactive | inactive | inactive | – | – | –
C=C(C)c1cccc(C(C)(C)N=C=O)c1 | inactive | inactive | inactive | inactive | inactive | inactive | inactive | inactive | inactive | inactive | inactive | inactive | inactive | inactive | inactive | – | – | – | – | inactive
OCCN1CCOCC1 | inactive | inactive | inactive | inactive | inactive | inactive | inactive | inactive | inactive | inactive | inactive | – | – | – | inactive | inactive | inactive | – | – | –
NCCOCCN | inactive | inactive | inactive | inactive | inactive | inactive | inactive | inactive | inactive | inactive | inactive | inactive | inactive | inactive | – | inactive | inactive | – | – | inactive
CC/C(C)=N\O[Si](C)(O/N=C(\C)CC)O/N=C(\C)CC | inactive | 24.7 µM (active) | inactive | inactive | inactive | inactive | inactive | inactive | – | inactive | inactive | inactive | – | inactive | inactive | inactive | inactive | inactive | inactive | –
CN1C[C@@H]2C[C@H]1CN2c1cc2c(cc1F)c(=O)c(C(=O)O)cn2C1CC1 | inactive | inactive | inactive | inactive | inactive | inactive | inactive | inactive | inactive | inactive | inactive | inactive | inactive | inactive | inactive | inactive | inactive | inactive | inactive | inactive
O=C(CN1CCNCC1)NC1CCCCC1 | inactive | inactive | inactive | inactive | inactive | inactive | inactive | inactive | inactive | inactive | inactive | inactive | – | – | inactive | inactive | inactive | – | – | –
O=C(O)CSCC(=O)NC1CCSC1=O (stereo unspecified) | inactive | inactive | inactive | inactive | inactive | inactive | inactive | inactive | inactive | inactive | inactive | inactive | inactive | inactive | inactive | inactive | inactive | inactive | inactive | –
CC(=O)OC1CCCCC1C(C)(C)C (stereo unspecified) | inactive | inactive | inactive | inactive | inactive | inactive | inactive | inactive | inactive | inactive | inactive | inactive | inactive | inactive | – | inactive | inactive | – | – | inactive
